# Assay results from PubChem BioAssay (Tox21).
# Values joined by “and” are separate entries in the source; they are usually repeats but may differ in a detail not shown here. Equal entries are not always repeated. Records with an inconclusive call do not appear. A call without a number means that no potency is given here. Where a structure was tested more than once in an assay, its records may differ in their call. Active and inactive are the calls of the source. Unless noted, calls come from the whole dose curve.
# Legend:
# [1] = qHTS assay to identify small molecule agonists of the sonic hedgehog signaling (Shh) pathway (AID 1259368); note: series mostly up to about 92 µM; nearly all actives have a fitted effect of over 15% in size
# Summary of the method: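 NIH/3T3-derived 3T3Gli1-Luc cells carrying a stably integrated Gli1 response element–firefly luciferase reporter were plated, left 4 hr at 37 C, then given compounds in DMSO for 24 hr. Luminescence was read 30 min after adding luciferase reagent.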
# [2] = target: Estrogen receptor beta (Homo sapiens) (UniProt Q92731); assay: qHTS assay to identify small molecule agonists of the estrogen receptor beta (ER-beta) signaling pathway (AID 1259377; active = well fitted activation curve with a large enough effect in the signal ratio in the repeat runs, not every such curve was filed as active; the % refers to the signal ratio)
# Summary of the method: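 Ratiometric beta-lactamase FRET read-out came after 2 h substrate loading at room temperature. It followed 16 h compound treatment at 37C of GripTite HEK293T cells carrying a UAS-bla reporter, plated in 2% charcoal-stripped FBS medium.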
# [3] = target: Estrogen receptor beta (Homo sapiens) (UniProt Q92731); assay: qHTS assay to identify small molecule antagonists of the estrogen receptor beta (ER-beta) signaling pathway (AID 1259378; active = well fitted inhibition curve with a large enough effect in the signal ratio in the repeat runs, not every such curve was filed as active; the % refers to the signal ratio)
# Summary of the method: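 Antagonist mode: compounds added to beta-lactamase reporter HEK293T ER-beta-UAS cells stimulated with E2 (1nM final), 16 hr at 37C. LiveBLAzer B/G FRET substrate, 2 hours room temperature, fluorescence read-out.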
# [4] = qHTS assay to identify small molecule agonists of the androgen receptor (AR) signaling pathway in the presence of an antagonist - cell viability counter screen (AID 1259379; active = well fitted curve in the direction sought with a large enough effect in the repeat runs; an effect the other way counts as inactive or inconclusive; note: series mostly up to about 92 µM; nearly all actives have a fitted effect of over 25% in size)
# Summary of the method: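 MDA-kb2 human breast carcinoma cells (stable MMTV-luciferase, AR/GR responsive) were seeded 3,000 cells/well, pre-incubated 5 hr at 37C without CO2, then given 3.0uM nilutamide and compounds at 15 concentrations for 16 hr. Viability was read by CellTiter-Fluor fluorescence.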
# [5] = qHTS assay to identify small molecule agonists of the estrogen receptor beta (ER-beta) signaling pathway - cell viability counter screen (AID 1259380; active = well fitted curve in the direction sought with a large enough effect in the repeat runs; an effect the other way counts as inactive or inconclusive; note: nearly all actives have a fitted effect of over 30% in size)
# Summary of the method: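 ER-beta-UAS-bla HEK293T cells in medium with 2% charcoal-stripped FBS were preincubated 6 hr at 37C, dosed with compound in DMSO for 16 hr, then after the bla read, CellTiter-Glo was added for 30 min at room temperature; luminescence recorded.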
# [6] = target: Androgen receptor (Homo sapiens) (UniProt P10275); assay: qHTS assay to identify small molecule agonists of the androgen receptor (AR) signaling pathway in the presence of an antagonist (AID 1259381); note: nearly all actives have a fitted effect of over 15% in size; note: potency is the fitted concentration of half-maximal effect
# Summary of the method: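 MDA-kb2 human breast carcinoma cells carrying an MMTV-luciferase reporter (AR- and GR-responsive) were treated with compounds at 15 concentrations plus 3.0uM final nilutamide for 16hr at 37C without CO2; luminescence was read after ONE-Glo addition.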
# [7] = qHTS assay to identify small molecule antagonists of the estrogen receptor beta (ER-beta) signaling pathway - cell viability counter screen (AID 1259382; active = well fitted curve in the direction sought with a large enough effect in the repeat runs; an effect the other way counts as inactive or inconclusive;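 note: HEK293T cells carrying ER-beta-UAS-bla reporter stimulated with estradiol; series mostly up to about 92 µM; nearly all actives have a fitted effect of over 55% in size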)
# Summary of the method: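 ER-beta-UAS-bla HEK293T cells (2,000/well, 2% charcoal-stripped FBS) were pre-incubated 6 hr at 37C, then given compound plus 1nM final 17-beta-estradiol for 16 hr. Viability was read in the same wells by CellTiter-Glo luminescence after 30 min at room temperature.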
# [8] = target: Estrogen receptor (Homo sapiens) (UniProt P03372); assay: qHTS assay to identify small molecule agonists of the estrogen receptor alpha (ER-alpha) signaling pathway in the presence of an antagonist (AID 1259383); note: top concentration of the series differs between compounds; nearly all actives have a fitted effect of over 15% in size
# Summary of the method: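 VM7Luc4E2 cells (endogenous full-length ER-alpha, 4×ERE-luciferase) were precultured 5 days in phenol red-free medium with 10% charcoal-stripped FBS, given 10.0nM ICI-182,780 (final), then treated with compounds at 15 concentrations for 22hr at 37C; luminescence read with ONE-Glo.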
# [9] = qHTS assay to identify small molecule agonists or antagonists of the thyroid stimulating hormone receptor (TSHR) signaling pathway - wild type cell line counter screen (AID 1259384)
# Summary of the method: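 Counter screen in untransfected Hek293: compounds (15-point titration, triplicate) plus phosphodiesterase inhibitor Ro20-1724 added after 18 h plating; 30 min RT. Intracellular cAMP via competitive d2/cryptate immunoassay, 1 h incubation.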
# [10] = qHTS assay to identify small molecule antagonists of the sonic hedgehog signaling (Shh) pathway (AID 1259369); note: nearly all actives have a fitted effect of over 45% in size; note: potency is the fitted concentration of half-maximal effect
# Summary of the method: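 NIH/3T3-derived 3T3Gli1-Luc cells with stably integrated Gli1-Luc reporter were preincubated 4hr at 37 C, then given compounds in DMSO plus Shh conditioned medium and incubated 24hr. Firefly luciferase luminescence read after 30min reagent at room temperature.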
# Sequence of Androgen receptor (Homo sapiens) (P10275 whole entry, looked up): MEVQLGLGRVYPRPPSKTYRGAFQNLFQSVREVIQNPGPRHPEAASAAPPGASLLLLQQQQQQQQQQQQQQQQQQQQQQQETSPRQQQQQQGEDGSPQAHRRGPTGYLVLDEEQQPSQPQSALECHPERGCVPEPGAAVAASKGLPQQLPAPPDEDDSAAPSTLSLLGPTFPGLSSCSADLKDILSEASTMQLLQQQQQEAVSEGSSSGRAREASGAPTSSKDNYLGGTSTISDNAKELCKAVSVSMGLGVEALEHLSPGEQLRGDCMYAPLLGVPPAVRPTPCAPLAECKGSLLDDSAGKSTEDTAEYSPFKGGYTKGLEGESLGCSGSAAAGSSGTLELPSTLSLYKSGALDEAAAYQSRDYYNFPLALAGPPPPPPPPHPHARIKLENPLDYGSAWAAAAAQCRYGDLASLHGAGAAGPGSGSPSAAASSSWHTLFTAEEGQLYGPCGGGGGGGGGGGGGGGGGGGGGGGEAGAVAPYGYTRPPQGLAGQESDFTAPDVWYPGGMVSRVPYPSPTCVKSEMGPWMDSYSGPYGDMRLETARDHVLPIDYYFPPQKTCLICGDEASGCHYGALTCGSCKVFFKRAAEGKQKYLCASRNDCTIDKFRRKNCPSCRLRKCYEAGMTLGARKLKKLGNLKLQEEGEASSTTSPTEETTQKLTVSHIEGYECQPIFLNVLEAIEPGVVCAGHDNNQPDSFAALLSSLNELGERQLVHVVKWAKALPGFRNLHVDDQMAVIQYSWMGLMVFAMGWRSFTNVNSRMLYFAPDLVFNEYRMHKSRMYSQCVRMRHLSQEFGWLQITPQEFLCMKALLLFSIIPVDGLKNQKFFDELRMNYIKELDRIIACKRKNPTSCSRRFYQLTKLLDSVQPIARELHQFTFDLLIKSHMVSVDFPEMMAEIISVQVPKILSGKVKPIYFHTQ
# Sequence of Estrogen receptor (Homo sapiens) (P03372 whole entry, looked up): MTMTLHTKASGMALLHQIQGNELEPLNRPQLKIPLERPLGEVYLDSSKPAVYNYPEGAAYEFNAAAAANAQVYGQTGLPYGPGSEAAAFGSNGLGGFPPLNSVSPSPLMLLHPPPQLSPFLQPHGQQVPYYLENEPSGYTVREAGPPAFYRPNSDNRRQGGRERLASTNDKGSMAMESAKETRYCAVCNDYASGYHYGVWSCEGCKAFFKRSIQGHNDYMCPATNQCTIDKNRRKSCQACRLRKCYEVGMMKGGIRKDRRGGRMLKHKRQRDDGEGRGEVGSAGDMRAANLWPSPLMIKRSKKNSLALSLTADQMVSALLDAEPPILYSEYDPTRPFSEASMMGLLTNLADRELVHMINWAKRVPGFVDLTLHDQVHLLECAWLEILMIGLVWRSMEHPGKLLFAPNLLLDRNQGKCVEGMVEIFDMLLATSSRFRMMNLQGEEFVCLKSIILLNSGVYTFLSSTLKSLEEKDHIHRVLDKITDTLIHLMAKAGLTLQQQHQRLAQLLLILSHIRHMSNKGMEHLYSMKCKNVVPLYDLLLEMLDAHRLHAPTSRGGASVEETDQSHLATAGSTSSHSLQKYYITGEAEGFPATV
# Sequence of Estrogen receptor beta (Homo sapiens) (Q92731 whole entry, looked up): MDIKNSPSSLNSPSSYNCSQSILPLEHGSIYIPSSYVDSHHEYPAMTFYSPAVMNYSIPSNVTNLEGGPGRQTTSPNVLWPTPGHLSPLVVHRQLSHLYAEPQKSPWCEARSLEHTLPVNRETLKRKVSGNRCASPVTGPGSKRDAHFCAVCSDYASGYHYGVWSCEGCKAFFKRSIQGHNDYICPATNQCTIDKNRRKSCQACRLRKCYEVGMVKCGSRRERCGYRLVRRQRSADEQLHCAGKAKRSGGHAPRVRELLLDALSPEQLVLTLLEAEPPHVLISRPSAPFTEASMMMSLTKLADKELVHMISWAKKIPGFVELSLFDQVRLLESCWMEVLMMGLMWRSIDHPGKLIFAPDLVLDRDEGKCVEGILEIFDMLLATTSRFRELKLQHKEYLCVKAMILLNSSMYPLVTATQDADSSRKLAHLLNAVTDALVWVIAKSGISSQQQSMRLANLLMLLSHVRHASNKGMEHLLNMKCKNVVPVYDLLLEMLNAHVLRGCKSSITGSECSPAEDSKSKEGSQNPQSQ
smiles,measurement,setting,value
Cc1cnc(NS(=O)(=O)c2ccc(N)cc2)nc1,outcome,[1],inactive
same,outcome,[2],inactive
same,outcome,[3],inactive
same,Potency,[4],inactive
same,Potency,[5],inactive
same,Potency,[6],inactive
same,Potency,[7],inactive
same,Potency,[8],inactive
same,outcome,[9],inactive
COc1ccc(CCN(C)CCCC(C#N)(c2cc(OC)c(OC)c(OC)c2)C(C)C)cc1OC (stereo not drawn),outcome,[1],inactive
same,outcome,[2],inactive
same,outcome,[3],inactive
same,Potency,[4],inactive
same,Potency,[5],inactive
same,Potency,[7],inactive
same,outcome,[9],inactive
C[C@@H]1CCN(C(=O)[C@H](CCCN=C(N)N)NS(=O)(=O)c2cccc3c2NC[C@H](C)C3)[C@@H](C(=O)O)C1,outcome,[1],inactive
same,Potency,[10],inactive
same,Potency,[7],inactive
same,Potency,[8],inactive
same,outcome,[9],inactive
O=C(O)CCCc1ccccc1,outcome,[1],inactive
same,Potency,[10],inactive
same,Potency,[4],inactive
same,Potency,[5],inactive
same,Potency,[7],inactive
same,outcome,[9],inactive
CCCCCSCCCCC,outcome,[1],inactive
same,Potency,[10],inactive
same,Potency,[4],inactive
same,Potency,[7],inactive
same,Potency,[8],inactive
same,outcome,[9],inactive
COC(=O)C1=C(C)NC(C)=C(C(=O)OC)C1c1ccccc1[N+](=O)[O-],outcome,[1],inactive
same,outcome,[2],inactive
same,outcome,[3],inactive
same,Potency,[4],inactive
same,Potency,[5],inactive
same,Potency,[7],inactive
same,Potency,[8],inactive
same,outcome,[9],inactive
C=C[Si](OC(=C)C)(OC(=C)C)OC(=C)C,outcome,[1],inactive
same,outcome,[2],inactive
same,outcome,[3],inactive
same,Potency,[4],inactive
same,Potency,[5],inactive
same,Potency,[7],inactive
same,Potency,[8],inactive
same,outcome,[9],inactive
CCOC(C)(C)C,outcome,[1],inactive
same,Potency,[10],inactive
same,Potency,[4],inactive
same,Potency,[7],inactive
same,Potency,[8],inactive
same,outcome,[9],inactive
Cc1ccc(=O)n(-c2ccccc2)c1,outcome,[1],inactive
same,outcome,[2],inactive
same,outcome,[3],inactive
same,Potency,[4],inactive
same,Potency,[5],inactive
same,Potency,[7],inactive
same,Potency,[8],inactive
same,outcome,[9],inactive
CC(C)NCCCC1(C(N)=O)c2ccccc2-c2ccccc21,outcome,[1],inactive
same,Potency,[10],inactive
same,Potency,[4],inactive
same,Potency,[7],inactive
same,Potency,[8],inactive
same,outcome,[9],inactive
CC(=O)c1ccccc1O,outcome,[1],inactive
same,Potency,[10],inactive
same,Potency,[4],inactive
same,Potency,[7],inactive
same,Potency,[8],inactive
same,outcome,[9],inactive
CO[C@]12C[C@@H](COC(=O)c3cncc(Br)c3)CN(C)[C@@H]1Cc1cn(C)c3cccc2c13,outcome,[1],inactive
same,Potency,[10],inactive
same,Potency,[5],inactive
same,Potency,[6],inactive
same,Potency,[7],inactive
same,outcome,[9],inactive
CC(C)(c1ccc(O)cc1)c1ccc(O)cc1,outcome,[1],inactive
same,Potency,[10],38.1 µM (active) and 19.7 µM (active)
same,Potency,[6],inactive and 27.8 µM (active)
same,Potency,[7],inactive
same,outcome,[9],inactive
CN1CCCC1,outcome,[1],inactive
same,Potency,[10],inactive
same,Potency,[7],inactive
same,Potency,[8],inactive
same,outcome,[9],inactive
CCCN1CCCC[C@H]1C(=O)Nc1c(C)cccc1C,outcome,[1],inactive
same,Potency,[10],inactive
same,Potency,[5],inactive
same,Potency,[7],inactive
same,outcome,[9],inactive
CCCc1cc(C(N)=S)ccn1,outcome,[1],inactive
same,Potency,[10],inactive
same,Potency,[4],inactive
same,Potency,[7],inactive
same,Potency,[8],inactive
same,outcome,[9],inactive
C[N+](C)(C)CC(O)CC(=O)[O-] (stereo not drawn),outcome,[1],inactive
same,Potency,[10],inactive
same,Potency,[4],inactive
same,Potency,[5],inactive
same,Potency,[7],inactive
same,outcome,[9],inactive
CC(=O)OCC(=O)[C@@]1(O)CC[C@H]2[C@@H]3CCC4=CC(=O)CC[C@]4(C)[C@H]3C(=O)C[C@@]21C,outcome,[1],inactive
same,outcome,[2],inactive
same,outcome,[3],inactive
same,Potency,[4],inactive
same,Potency,[5],inactive
same,Potency,[7],inactive
same,Potency,[8],inactive
CN1CCN(c2cc3c(cc2F)c(=O)c(C(=O)O)cn3-c2ccc(F)cc2)CC1,outcome,[1],inactive
same,outcome,[2],inactive
same,Potency,[4],inactive
same,Potency,[5],inactive
same,Potency,[6],26.6 µM (active)
same,Potency,[7],inactive
CCOC(=O)c1c(C)n(C)c2ccc(O)cc12,outcome,[1],inactive
same,Potency,[4],inactive
same,Potency,[6],inactive
same,Potency,[7],inactive
same,outcome,[9],inactive
OCCOc1ccc(OCCO)cc1,outcome,[1],inactive
same,Potency,[4],inactive
same,Potency,[5],inactive
same,Potency,[7],inactive
same,Potency,[8],inactive
same,outcome,[9],inactive
CCCCCCCCCCCC,outcome,[1],inactive
same,Potency,[4],inactive
same,Potency,[5],inactive
same,Potency,[7],inactive
same,outcome,[9],inactive
O=C1NC(=O)[C@@]2(CCOc3ccc(F)cc32)N1,outcome,[1],inactive
same,outcome,[3],inactive
same,Potency,[4],inactive
same,Potency,[5],inactive
same,Potency,[7],inactive
same,Potency,[8],inactive
same,outcome,[9],inactive
CN1N=C(C(N)=O)CCC1=O,outcome,[1],inactive
same,Potency,[4],inactive
same,Potency,[6],inactive
same,Potency,[7],inactive
same,Potency,[8],inactive
same,outcome,[9],inactive
Cc1[nH]c(=O)c(C#N)cc1-c1ccc2nccn2c1,outcome,[1],inactive
same,Potency,[5],inactive
same,Potency,[7],inactive
same,outcome,[9],inactive
Cc1cccn2c(=O)c(-c3nnn[nH]3)cnc12,activity change,[1],0.228% [at 18.9 µM] (inactive)
same,outcome,[2],inactive
same,"activity, negative = inhibition",[3],3.16% [at 19 µM] (inactive)
same,"activity change, negative = cytotoxicity",[4],1.69% [at 19 µM] (inactive)
same,"activity change, negative = cytotoxicity",[7],-8.96% [at 19 µM] (inactive)
same,activation,[8],-1.22% [at 19 µM] (inactive)
same,cAMP activity change,[9],-0.907% [at 18.9 µM] (inactive)
Nc1nc2c(ncn2COC(CO)CO)c(=O)[nH]1,outcome,[1],inactive
same,outcome,[3],inactive
same,Potency,[4],inactive
same,Potency,[7],inactive
same,Potency,[8],inactive
same,outcome,[9],inactive
COC(=O)NN,Potency,[10],inactive
same,outcome,[2],inactive
same,outcome,[3],inactive
same,Potency,[4],inactive
same,Potency,[5],inactive
same,Potency,[7],inactive
same,Potency,[8],inactive
same,outcome,[9],inactive
CCSC(=O)N(CC(C)C)CC(C)C,outcome,[1],inactive
same,outcome,[2],inactive
same,Potency,[5],inactive
same,Potency,[6],inactive
same,Potency,[7],inactive
same,Potency,[8],inactive
same,outcome,[9],inactive
Cc1cccc(C)c1NC(=O)C(C)N (stereo not drawn),outcome,[1],inactive
same,Potency,[4],inactive
same,Potency,[5],inactive
same,Potency,[7],inactive
same,Potency,[8],inactive
same,outcome,[9],inactive
Cc1c(O)cccc1O,outcome,[1],inactive
same,Potency,[5],inactive
same,Potency,[7],inactive
same,Potency,[8],inactive
O=C(CCCN1CCC(O)(c2cccc(C(F)(F)F)c2)CC1)c1ccc(F)cc1,outcome,[1],inactive
same,Potency,[4],inactive
same,outcome,[9],inactive
CCc1nccnc1CC,activity change,[1],0.457% [at 18.9 µM] (inactive)
same,"activity change, negative = cytotoxicity",[4],1.15% [at 19 µM] (inactive)
same,"activity change, negative = cytotoxicity",[5],3.58% [at 19 µM] (inactive)
same,"activity change, negative = cytotoxicity",[7],15.2% [at 19 µM] (inactive)
same,activation,[8],-0.0927% [at 19 µM] (inactive)
same,cAMP activity change,[9],-3.22% [at 18.9 µM] (inactive)
O=C(O)CNC(=O)c1ccc([N+](=O)[O-])cc1,Potency,[10],inactive
same,outcome,[2],inactive
same,outcome,[3],inactive
same,Potency,[4],inactive
same,Potency,[5],inactive
same,Potency,[7],inactive
Cc1nc2c([nH]1)c(=O)n(C)c(=O)n2Cc1ccco1,outcome,[1],inactive
same,outcome,[3],inactive
same,Potency,[4],inactive
same,Potency,[5],inactive
same,Potency,[7],inactive
same,Potency,[8],inactive
C=CCCCCCCCCC=O,outcome,[1],inactive
same,outcome,[3],inactive
same,Potency,[7],inactive
same,Potency,[8],inactive
same,outcome,[9],inactive
CCCCC(CC)COC(=O)c1ccccc1O (stereo not drawn),outcome,[1],inactive
same,outcome,[2],inactive
same,outcome,[3],inactive
same,Potency,[4],inactive
same,Potency,[7],inactive
same,Potency,[8],inactive
same,outcome,[9],inactive
COC(C)(C)CCCC(C)CC=O (stereo not drawn),outcome,[1],inactive
same,outcome,[2],inactive
same,outcome,[3],inactive
same,Potency,[5],inactive
same,Potency,[7],inactive
same,outcome,[9],inactive
CC(=O)CC(C)(C)C1CCCCC1,Potency,[10],inactive
same,outcome,[2],inactive
same,outcome,[3],inactive
same,Potency,[4],inactive
same,Potency,[5],inactive
same,Potency,[7],inactive
same,Potency,[8],inactive
CN(C(=O)c1c(O)c2ccccc2n(C)c1=O)c1ccccc1,outcome,[1],inactive
same,Potency,[4],inactive
same,Potency,[5],inactive
same,Potency,[7],inactive
O=c1cc(CO)occ1O,outcome,[1],inactive
same,outcome,[2],inactive
same,Potency,[4],inactive
same,Potency,[5],inactive
same,Potency,[7],inactive
same,Potency,[8],inactive
same,outcome,[9],inactive
CCCCOCCOCCOCc1cc2c(cc1CCC)OCO2,outcome,[1],inactive
same,outcome,[3],inactive
same,Potency,[4],inactive
same,Potency,[6],inactive
same,Potency,[7],inactive
same,outcome,[9],inactive
CC(C)NC(=O)NC(C)C,outcome,[1],inactive
same,outcome,[3],inactive
same,Potency,[4],inactive
same,Potency,[5],inactive
same,Potency,[6],inactive
same,Potency,[7],inactive
same,Potency,[8],inactive
same,outcome,[9],inactive
